Data on 40 compounds can be found in PubChem BioAssay (Tox21).

The structures appear in SMILES notation. Records with an inconclusive call do not appear. Where a call stands in place of a potency, no number is given. Calls of active or inactive are those of the source. Calls follow the shape of the full dose curve.
Potency is read from the fitted curve at half-maximal effect.

Sequence of Thyrotropin receptor (Homo sapiens) (P16473 whole entry, looked up): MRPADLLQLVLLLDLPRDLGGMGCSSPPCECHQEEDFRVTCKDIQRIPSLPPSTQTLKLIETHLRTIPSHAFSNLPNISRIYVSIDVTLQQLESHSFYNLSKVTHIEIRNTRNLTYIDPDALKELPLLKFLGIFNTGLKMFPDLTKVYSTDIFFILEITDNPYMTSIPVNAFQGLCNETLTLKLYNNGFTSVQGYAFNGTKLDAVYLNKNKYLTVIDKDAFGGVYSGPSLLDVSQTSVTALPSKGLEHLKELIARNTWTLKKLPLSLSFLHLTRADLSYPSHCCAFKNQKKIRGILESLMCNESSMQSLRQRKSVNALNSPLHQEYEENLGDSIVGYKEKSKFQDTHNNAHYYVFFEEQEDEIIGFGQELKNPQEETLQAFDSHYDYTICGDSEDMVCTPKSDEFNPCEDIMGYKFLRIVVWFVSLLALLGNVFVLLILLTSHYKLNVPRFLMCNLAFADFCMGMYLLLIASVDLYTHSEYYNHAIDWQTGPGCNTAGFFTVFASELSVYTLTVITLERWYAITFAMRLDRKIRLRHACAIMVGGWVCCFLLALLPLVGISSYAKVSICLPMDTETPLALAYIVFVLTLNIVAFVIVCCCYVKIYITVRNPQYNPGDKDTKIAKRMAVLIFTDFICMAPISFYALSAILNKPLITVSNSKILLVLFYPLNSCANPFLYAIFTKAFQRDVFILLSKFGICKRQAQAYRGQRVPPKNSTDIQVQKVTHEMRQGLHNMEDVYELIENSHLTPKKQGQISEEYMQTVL

For the test, the target named is Thyrotropin receptor (Homo sapiens) (UniProt P16473). Briefly: qHTS assay to identify small molecule agonists of the thyroid stimulating hormone receptor (TSHR) signaling pathway (AID 1224843). Also: nearly all actives have a fitted effect of over 45% in size. Particulars: TSHR-HEK293 cells, cAMP HTRF, agonist mode, 30 min; series mostly up to 92.4 µM. An excerpt:
National Center for Advancing Translational Sciences [NCATS]
NIH Chemical Genomics Center [NCGC]
U.S. Environmental Protection Agency [EPA]
National Institutes of Environmental Health Sciences [NIEHS]
National Toxicology Program [NTP]
U.S. Food and Drug Administration [FDA]
TSHR is the receptor for thyrotropin (thyroid stimulating hormone or TSH), a member of the glycoprotein hormone family. TSH is released by the anterior pituitary gland and is the main regulator of thyroid gland growth and development. Upon binding circulating thyrotropin, a G-protein signal cascade activates adenylyl cyclase and […] cAMP concentration is increased. cAMP is a key second messenger involved extensively in cellular signal transduction pathways associated with the majority of G-protein coupled receptors (GPCRs). The activation of these GPCRs by neurotransmitters, lipids, nucleotides, peptides and hormones results in the activation or the inhibition of plasma membrane-bound adenylate cyclase through heterotrimeric G-proteins. A cell-based TSHR assay was used to screen the Tox21 10K library for compounds that can modulate TSHR in agonist mode.
Tox21 Assay Protocol Summary:
TSHR-Hek293 cells were dispensed at 800 cells/4uL/well in 1536-well white plates using a Multidrop dispenser. […] The plates were incubated at room temperature for 30 min. 2.5 ul/well of cAMP-d2 and 2.5ul/well of anti-cAMP-cryptate was added respectively into the assay plates using a Flying Reagent Dispenser. After 1 hr incubation at room temperature, the fluorescence intensity in the plates was measured using an Envision plate reader. Each test compound was measured at 15 concentrations and in triplicates.
For orientation: In qHTS, concentration-response curves come from the screen itself.
On to `Oc1ccc(Cl)c(Cl)c1Cl`, for which the Potency entry was “inactive”. Turning to `c1ccc(CN2CCNCC2)cc1`, the Potency entry is “inactive”. Consider `C=COC(C)=O`, for which the Potency entry was “inactive”.

For the compound `COC(=O)C(Cl)C(=O)OC`, the Potency result was “inactive”. Regarding `O=[Se]=O`, the Potency result was “inactive”. With `NCCCNCCCN`, the Potency result is “inactive”. For the compound `O=C(O)c1ccccc1C(=O)Nc1cccc2ccccc12`, the Potency result was “inactive”. With `ClCc1cccc(Cl)c1`, the Potency entry was “inactive”. For `C=CC(=O)NCNC(=O)C=C`, the Potency result was “inactive”.

For `CN1C[C@H](CNC(=O)OCc2ccccc2)C[C@@H]2c3cccc4c3c(cn4C)C[C@H]21`, the Potency entry was “inactive”. Same read-out and setting: then `Cc1cc(=O)[nH]o1`, with “inactive”; and `COc1cc(CC(C)N)cc2c1OCO2` (stereo not given), with “inactive”. For `Cl/C=C\C[N+]12CN3CN(CN(C3)C1)C2`, the Potency result is “inactive”. Still for that read-out and setting: in the case of `CCCCCCCCOC(=O)c1ccc(C(=O)OCCCCCCCC)c(C(=O)OCCCCCCCC)c1` it was “inactive”; in that of `O=C(CBr)Nc1ccc(Cl)cc1C(=O)c1ccccc1F`, “inactive”; in that of `CCCCCCCCCCOC(=O)c1ccccc1C(=O)OCCCCCCCCCC`, “inactive”.

Regarding `O=C(CCl)c1ccc(Cl)cc1Cl`, the Potency entry was “inactive”. As to `BrCCCCBr`, the Potency result was “inactive”. For the compound `Sc1ccccc1Cl`, the Potency result was “inactive”.

Regarding `CC(=O)[C@H]1CC[C@H]2[C@@H]3CC[C@H]4C[C@](C)(O)CC[C@]4(C)[C@H]3CC[C@]12C`, the Potency result is “inactive”. Turning to `CO/N=C(/C(=O)OC)c1ccccc1COc1ccccc1C`, the Potency result was “inactive”.

In the case of `CC(=O)CCC(C)=O`, the Potency entry was “inactive”. Still for that read-out and setting: then `OC(c1ccc(Cl)cc1)(c1ccc(Cl)cc1)c1cccnc1`, with 30.6 µM (active); and `Nc1nc(=S)[nH][nH]1`, with “inactive”; and `Brc1ccc(Oc2ccccc2)cc1`, with 1.25 µM (active). Regarding `Clc1ccc(C2(Cn3cncn3)CC(Br)CO2)c(Cl)c1` (stereo not given), the Potency result is “inactive”. The same measure, in the same setting: in the case of `N#CCc1ccccc1` it was “inactive”; in that of `C=CCCl`, “inactive”; in that of `CCC(Br)(CC)C(=O)NC(N)=O`, “inactive”. Consider `C=CC(=O)OCC(C)C`, for which the Potency entry is “inactive”. In the case of `C=CCOC(C)=O`, the Potency entry was “inactive”. On to `CO[C@@H]1[C@H](OC(=O)NC(=O)CCl)CC[C@]2(CO2)[C@H]1[C@@]1(C)O[C@@H]1CC=C(C)C`, for which the activation is -6.28% [at 19 µM] (inactive).

For `CCCN(CC1CC1)c1c([N+](=O)[O-])cc(C(F)(F)F)cc1[N+](=O)[O-]`, the Potency was 6.86 µM (active). On the same count and under the same terms, in the case of `Nc1nc(N)nc(N)n1` it was “inactive”; in that of `NC(=O)C(Cl)(Cl)Cl`, “inactive”. As to `CCN(C)N=O`, the Potency entry was “inactive”. With `C=CC(=O)OCCCCO`, the Potency result is “inactive”.

Take `C=CCC1([C@H](C)CCC)C(=O)NC(=O)NC1=O`: the Potency result is “inactive”. Turning to `N#C/C(N)=C(/N)C#N`, the Potency entry is “inactive”.

In the case of `CC/C(=N\OC/C=C/Cl)C1=C(O)CC(C2CCOCC2)CC1=O` (stereo not given), the Potency result is “inactive”.
